From PubChem BioAssay AID588832 (Broad Institute, 2011)
Hit rate of the full screen: of about 8,000 compounds, fewer than 10 were called active. The rule behind the calls is not given here. Only a sample is shown.

Test system: hedgehog, isoform A (Drosophila melanogaster)
Assay: Drosophila hedgehog isoform A inhibitors, primary screen, biochemical, plate reader, single concentration (AID 588832);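 note: 0% = neutral control wells and 100% = positive control wells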
Settings: Biochemical plate reader assay, at 30.3 µM, stronger effect = higher value

inhibition, active:
Cc1cc2ccccc2n1CCNC(=O)C(C)(C)C 57.3%
CC(=O)Oc1cc2cccc(OC(C)=O)c(=O)c2c(OC(C)=O)c1OC(C)=O 57.6%

inhibition, inactive:
Cc1cc2c(cc(C(=O)N3CCC(C(=O)N4CCCC4)CC3)n2Cc2c(F)cccc2Cl)o1 6.84%
O=C(Cc1cc(=O)[nH]c(=O)[nH]1)NCCN1CCOCC1 9.62%
CCOc1ccc(C2CC(c3cccc(OC)c3)n3nc(N)nc3N2)cc1 (stereo unspecified) 15%
CC(=O)c1ccc(NC(=O)C2CCCN2S(=O)(=O)c2ccc(C)cc2)cc1 (stereo unspecified) 15.4%
O=C(COc1ccc2c(-c3ccccc3)cc(=O)oc2c1)N1C[C@H]2C[C@@H](C1)c1cccc(=O)n1C2 1.72%
CC(C)COC(=O)C1C2C=CC3(CN(C4CCCC4)C(=O)C13)O2 (stereo unspecified) 8.33%
Cc1noc(C)c1S(=O)(=O)N1CCN(C(c2ccccc2)c2ccc(Cl)cc2)CC1 (stereo unspecified) 8.33%
CCn1c(C(=O)N2CCC(C(=O)NCc3ccc4c(c3)OCO4)CC2)cc2sccc21 8.81%
CCC(NS(=O)(=O)c1ccc(C)cc1)C(=O)N1CCN(c2ccccn2)CC1 (stereo unspecified) 20.8%
CC1(C)Cc2c(C#N)c(NC3CCCCC3)nc(-c3ccco3)c2CO1 3.64%
COc1cc(-c2cc(=O)c3c(O)c(OC)c(OC)c(OC)c3o2)cc(OC)c1OC 3.45%
Cc1csc2ncc(C(=O)NC(C)c3ccccc3)c(=O)n12 (stereo unspecified) 7.24%
COc1c(O)c(O)c2oc(-c3ccccc3)cc(=O)c2c1OC 6.79%
CCCNC(=O)CS(=O)(=O)Cc1nc(-c2ccccc2C)oc1C 24.1%
Clc1ccccc1C1CC(c2ccccc2)Nc2ncnn21 (stereo unspecified) 8.33%
CC1(C2CCC3(C)OC3C2)CO1 (stereo unspecified) 7.18%
COc1cccc(CNC(=O)COc2cc3c(c4oc(=O)cc(C)c24)CCC(C)(C)O3)c1 -8.44%
CCOc1ccc(NC(=O)CSc2nc3ccccc3nc2N2CCOCC2)cc1 7.08%
COc1ccc2c(c1OC)C(=O)N1C2SC[C@H]1C(=O)NC1CCCCC1 (stereo partly specified) 4.89%
COc1ccccc1CNC(=O)[C@H](Cc1c[nH]c2ccccc12)NC(=O)[C@@H]1Cc2ccccc2CN1 3.6%
Cc1ccc(S(=O)(=O)NCc2ccc3c(c2)cc(C)n3C)cc1 11.8%
O=C(Cn1cc2c(n1)CCCC2)NCCCN1CCN(Cc2ccccc2)CC1 4.17%
O=C(O)C(c1ccccc1)c1ccccc1 8.45%
COc1ccc(N2CCN(C(=O)c3ccc(CS(=O)(=O)c4ccccc4C)o3)CC2)cc1 7.34%
Cc1ccc(CNC(=O)[C@@H](NC(=O)C2CCN(C(=O)[C@@H]3CCCN3)CC2)C(C)C)cc1 8.17%
COc1ccccc1C(=O)OCn1nnc2ccccc2c1=O -5%
CCCCCCc1cc2cc(/C(N)=N/NC(=O)c3ccncc3)c(=O)oc2cc1O 10.7%
COC(=O)C1=C(C)Nc2ccc(C)cc2S1 0%
Nc1nonc1-n1nnc(C(=O)N/N=C/c2ccc(O)cc2)c1CN1CCCCCC1 -1.79%
COC(=O)C1(Cc2ccc(O)c(CC3OC3(C)C)c2)OC(=O)C(O)=C1c1ccc(O)cc1 (stereo unspecified) 6.79%
COc1ccc(Nc2nc(N)nc(CN3CCc4ccccc4C3)n2)cc1 5%
C/C=C/c1cc(OC)c2c(c1)[C@H](C)[C@@H](c1ccc(O)c(OC)c1)O2 0%
Cn1cccc1Cc1nnc(SCC(=O)Nc2ccccc2F)n1-c1ccc(F)cc1 8.33%
Cc1cc2c(cc1S(=O)(=O)N1CCCCC1)OCC(=O)N2 10.9%
CCOc1ccc(NC(=O)c2cccc(NC3=NC4CS(=O)(=O)CC4S3)c2)cc1 (stereo unspecified) 5.12%
CCSc1nnc2c(n1)OC(c1ccc(C(=O)O)cc1)N(C(C)=O)c1ccccc1-2 (stereo unspecified) 0.848%
COc1ccc(S(=O)(=O)Cc2ccc(C(=O)NC3CCCC3)o2)cc1 8.33%
CCOC(=O)C(C)n1cnc2c(nnn2-c2ccc(F)cc2)c1=O (stereo unspecified) 7.02%
Cc1ccc2c(c1)N(C(=O)CCC(=O)NCCCN1CCN(C)CC1)CCO2 5.23%
O=C(CSc1nc2c(c(=O)n1-c1ccccc1)SCC2)N1CCN(c2ccccc2)CC1 5.23%
CC(=O)c1ccc(N2CCN(C(=O)c3ccc(NC4=NC5CS(=O)(=O)CC5S4)cc3)CC2)cc1 (stereo unspecified) 3.39%
Cc1nc2sc(C(c3ccccc3)N3CCN(C)CC3)c(O)n2n1 (stereo unspecified) 14.5%
CCCc1cc(=O)oc2cc(OC(C)C(=O)NCC3CCC(C(=O)O)CC3)c(Cl)cc12 (stereo unspecified) 7.18%
Cc1cc2cc(CNC(=O)c3ccc(S(=O)(=O)N4CCCCC4)cc3)ccc2[nH]1 5.36%
COc1ccc(C(=O)NCc2ccc3c(c2)cc(C)n3C)cc1 5.23%
COc1ccc(CN2CCN(C(=O)Cn3ncn4cccc4c3=O)CC2)c(OC)c1OC 2.17%
COc1ccc(CNC(=O)COc2cc3c(c4oc(=O)cc(C)c24)CCC(C)(C)O3)cc1OC 5.12%
CC1CC(=O)c2c(cc3c(-c4c(O)cc(O)c5c(O)c6c(cc45)OC(C)CC6=O)c(O)cc(O)c3c2O)O1 (stereo unspecified) 6.56%
CC(CCc1ccccc1)NC(=O)C1CCN(C(=O)c2sccc2-n2cccc2)CC1 (stereo unspecified) 3.57%
COc1cc2c(cc1OC)CN(C(=O)c1ccc3[nH]c(C)c(C)c3c1)CC2 8.74%
CSC1=NCCN1C(=O)c1ccc(S(=O)(=O)N2CCCC2)cc1 -1.85%
O=c1ccc2cc(S(=O)(=O)N3CCN(c4ccccc4F)CC3)ccc2[nH]1 -3.85%
CC1CCCN(S(=O)(=O)c2ccc3c(c2)C(C)(C)C(=O)N3C)C1 (stereo unspecified) 20%
CCOc1ccc(NC(=O)CS(=O)(=O)c2cn(C)c3ccccc23)cc1 7.96%
CC(C)OC(=O)c1nnc(Cc2ccc(Cl)cc2)o1 20%
CCCc1cc(C(=O)NCC(C)C)no1 5.23%
NC(=O)c1cccc2c1C(=O)N(C1CCCCC1)C2 6.78%
Cc1cc(Nc2cccc(F)c2)n2nc(C)nc2n1 -2.57%
Cc1ccc(NC(=S)NCc2ccc3[nH]c4c(c3c2)CCCC4)cc1 4.39%
